Laboratory results as given in PubChem BioAssay AID772 (SRMLSC, 2007).
Screen size: about 3,300 compounds; about 20 (0.6%) were called active. The sample holds actives, similar compounds and a random draw of the others, so the mix is not that of the screen.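 Rule for the calls: active = growth inhibition above 90%, meaning viable cell count cut by more than 90% versus vehicle controls; inactive = growth inhibition below 90%.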

Experiment: HT29 colon tumor cell growth inhibition, primary screen, imaging, high content imaging, 72 h, CellTiter-Glo (AID 772);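 for condensed nuclei: condensed means nuclear area below control median minus 1.5 SD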
Settings: HCS imaging cell count, at 10 µM, stronger effect = higher value; for condensed nuclei: measured here: percent cells with condensed nuclei
[1] = measured here: ATP CellTiter-Glo viability

Row | SMILES | growth inhibition | growth inhibition [1] | condensed nuclei
1 | CC1(C)Cc2c(sc3nc(SCC#N)n(C4CCCCC4)c(=O)c23)CO1 | 25.6% (inactive) | 23.5% | 3.8%
2 | Cc1nc(NCCCO)c(C#N)c2c1COC(C)(C)C2 | 26.3% (inactive) | -0.61% | 5.86%
3 | CCN(CC)S(=O)(=O)c1cccc2c(N(C)C)cccc12 | -83.5% (inactive) | -46.3% | 4.17%
4 | Clc1ccc(-n2ncc3c(NCc4ccco4)ncnc32)cc1 | 90.8% (active) | 93.7% | 40%
5 | CC[N+](C)(CC)CCOC(=O)C(O)(c1ccccc1)C1CCCCC1 (stereo not drawn) | -74.7% (inactive) | -22.9% | 4.12%
6 | COC(=O)C(NC(=O)c1ccccc1)(Nc1nccs1)C(F)(F)F (stereo not drawn) | 60.8% (inactive) | 20.8% | 9.01%
7 | Cc1nn2c(-c3ccc(Cl)cc3)nnc2s1 | 0.82% (inactive) | -46.2% | 2%
8 | CCOC(=O)C1CCN(C(C)=C2C(=O)c3ccccc3C2=O)CC1 | -17.6% (inactive) | -13.6% | 15.2%
9 | c1ccc(Cc2nnc3n2CCCCC3)cc1 | -43.5% (inactive) | -46.4% | 1.7%
10 | O=C(OCC#CCSc1nnc(-c2ccccc2)o1)c1cccs1 | 38% (inactive) | 5.5% | 10.3%
11 | COc1cccc(-c2nnc3sc(-c4ccc(Cl)cc4)nn23)c1 | -127% (inactive) | -46.5% | 8.69%
12 | CCN(CC)c1ccc2cc(-c3nnc(-c4ccncc4)o3)c(=O)oc2c1 | 99.1% (active) | -9.72% | 4.75%
13 | CCOC(=O)c1ccc(N=Cc2nc(-c3ccccc3)oc2OC(C)=O)cc1 | 6.56% (inactive) | -17.5% | 12.1%
14 | Cn1cc(Cl)nc1C(O)c1ccccc1 (stereo not drawn) | -111% (inactive) | -43.7% | 2.87%
15 | CN(C)CC(O)COc1ccc(-c2ccc(C#N)cc2)cc1 (stereo not drawn) | 90.2% (active) | 86% | 7.89%
16 | Cc1cc(C)cc(CC2CC(=O)N(c3cc(C)on3)C2=O)c1 (stereo not drawn) | 2.63% (inactive) | -16.1% | 7.19%
17 | COc1ccc(N2CCN(c3oc(COc4ccc(Cl)cc4)nc3C#N)CC2)cc1 | 92.4% (active) | 87.2% | 23.8%
18 | CC(C)(C)C1=Nn2c(nnc2-c2ccccn2)SC1 | -24.5% (inactive) | -54.2% | 2.89%
19 | N#CC(C(=O)NC1CCCCC1)c1nc2ccccc2nc1N1CCN(c2ccccc2F)CC1 (stereo not drawn) | -45.2% (inactive) | -45.5% | 1.44%
20 | O=C1c2ccccc2C(=O)C1c1ccc2ccccc2n1 | 18.9% (inactive) | 7.1% | 4.03%
21 | COc1ccc(CSc2nnc3n(C)c(=O)c4c5c(sc4n23)CCCC5)cc1 | -75.3% (inactive) | -39.3% | 2.4%
22 | CCN(CC)CCN1C(=O)C(O)=C(C(=O)c2ccco2)C1c1ccccn1 (stereo not drawn) | -51.4% (inactive) | -77% | 2.14%
23 | CCN(CC)CCN1C(=O)C(O)=C(C(=O)c2cccs2)C1c1ccccn1 (stereo not drawn) | -42% (inactive) | -45.7% | 3.64%
24 | CC1(C)NC(=O)N(CC(O)COc2ccccc2C(=O)Nc2ccccc2)C1=O (stereo not drawn) | -19.4% (inactive) | -40.4% | 5.25%
25 | N#Cc1nc(-c2cccs2)oc1NCc1ccc2c(c1)OCO2 | 48% (inactive) | 8.08% | 3.78%
26 | CC12CCC(C(=O)NCCCN3CCOCC3)(OC1=O)C2(C)C (stereo not drawn) | -26.1% (inactive) | -11.1% | 1.65%

Row | SMILES | growth inhibition | growth inhibition [1] | condensed nuclei
27 | N#CC1=C(C=Nc2ccccc2O)CCC1 | 2.22% (inactive) | -3.16% | 1.93%
28 | N#CC1=C(N)OC2=C(C(=O)CCC2)C1CCc1ccccc1 (stereo not drawn) | 12% (inactive) | -15.7% | 5.15%
29 | O=C(CCN1CCCCC1)Nc1cccc(Cl)c1 | 35% (inactive) | 28.1% | 26.1%
30 | N#Cc1c(N)nc(SCc2ccccn2)c(C#N)c1-c1cccs1 | 63.2% (inactive) | 42.6% | 5.56%
31 | Cc1cc(=O)oc(C)c1C(=O)NCCNC(=O)c1c(C)cc(=O)oc1C | 5.17% (inactive) | -5.21% | 2.08%
32 | CCN(CC)CCCC1(CN)OCCc2ccccc21 (stereo not drawn) | -50.9% (inactive) | -27.8% | 1.84%
33 | O=C(O)c1nsc(Cl)c1Cl | -41.6% (inactive) | -55.8% | 1.81%
34 | COc1ccccc1C(=O)N1CCCC1(C#N)c1ccccc1 (stereo not drawn) | -76.6% (inactive) | -54.8% | 2.93%
35 | CCOC(=O)/C(C#N)=C1\Nc2ccccc2N=C1N(CC(C)C)CC(C)C | 15.8% (inactive) | -0.53% | 3.37%
36 | CCOC(=O)CC(=O)CSc1nc2c(cc1C#N)CCCCCC2 | -4.76% (inactive) | -61.7% | 6.69%
37 | Cc1ccc(SCc2nnc(N)s2)cc1 | -4.01% (inactive) | 13.4% | 15.1%
38 | COC(=O)C1=C(C)N=C2SC(C)C(=O)N2C1c1ccc(C(=O)OC)cc1 (stereo not drawn) | -44.2% (inactive) | -32% | 6.05%
39 | CC1(c2ccco2)NC(=O)NC1=O (stereo not drawn) | 16.9% (inactive) | 7.41% | 12.6%
40 | Cc1cc(C)n(CC2CC(=O)N(c3cc(Cl)cc(Cl)c3)C2=O)n1 (stereo not drawn) | -36.8% (inactive) | -33.9% | 2.19%
41 | Fc1ccccc1-c1nc(NCCCN2CCOCC2)c2ccccc2n1 | 92.5% (active) | 79% | 14.3%
42 | CN1CCc2nc(SCC(=O)Nc3ccc(Cl)cc3)c(C#N)cc2C1 | 54.4% (inactive) | 55.6% | 17.3%
43 | Cc1ccc(N2C(=O)[C@@H]3[C@H](C2=O)C2CCCN2[C@@H]3C(=O)c2ccccc2)cc1 (stereo partly drawn) | 61.8% (inactive) | 9.87% | 4.55%
44 | Fc1ccc2[nH]c3c(N4CCN(Cc5ccc6c(c5)OCO6)CC4)ncnc3c2c1 | 92% (active) | 96.7% | 24.5%
45 | CCCOc1ccc(Cl)cc1CN1CCOCC1 | -59.3% (inactive) | -68.7% | 3.51%
46 | C=CCNc1nc(-c2ccc(O)c(C(N)=O)c2)cs1 | -5% (inactive) | 38.5% | 8.5%
47 | Cc1cc(C(=O)O)c(CSc2ncn[nH]2)o1 | -5.63% (inactive) | -62.3% | 6.05%
48 | COC(=O)c1ccccc1NC(=O)C1COc2ccccc2O1 (stereo not drawn) | 16.2% (inactive) | 13.5% | 13.5%
49 | CSc1nc2sc3c(c2c2nnnn12)CCCC3 | 37.7% (inactive) | 9.47% | 2.53%
50 | OCCN(CCO)c1ncnc2c1sc1nc(N3CCOCC3)c3c(c12)CCCC3 | 49.2% (inactive) | 92.5% | 17.2%
51 | Cc1c(CCC#N)c(N2CCN(C3CCCCC3)CC2)n2c(nc3ccccc32)c1C#N | 32.8% (inactive) | -4.95% | 10.6%
